The nature of experiment [1]: qHTS assay to identify small molecule antagonists of the sonic hedgehog signaling (Shh) pathway (AID 1259369; calls by dose curve; further: nearly all actives have a fitted effect of over 45% in size; further: potency means the concentration at half of the fitted maximal effect). The procedure, abridged:
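NIH/3T3 stable Gli1-Luc clone, 2,000 cells/well, 4hr settle; cpd + conditioned medium 24hr; Luc reagent 30min RT; luminescence.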
A general note: Quantitative high-throughput screening tests each substance at several concentrations.

The target in experiment [2] is Estrogen receptor beta (Homo sapiens) (UniProt Q92731). Briefly: qHTS assay to identify small molecule agonists of the estrogen receptor beta (ER-beta) signaling pathway (AID 1259377; active means well fitted activation curve with a large enough effect in the signal ratio in the repeat runs, not every such curve was filed as active; the % refers to the signal ratio). The procedure, abridged: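 Screening used GripTite ER-beta-UAS-bla cells held in 2% charcoal-stripped FBS medium. After overnight (16 hr) compound incubation at 37C, beta-lactamase activity was detected with a FRET substrate by fluorescence.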
Sequence of Estrogen receptor beta (Homo sapiens) (Q92731 whole entry, looked up): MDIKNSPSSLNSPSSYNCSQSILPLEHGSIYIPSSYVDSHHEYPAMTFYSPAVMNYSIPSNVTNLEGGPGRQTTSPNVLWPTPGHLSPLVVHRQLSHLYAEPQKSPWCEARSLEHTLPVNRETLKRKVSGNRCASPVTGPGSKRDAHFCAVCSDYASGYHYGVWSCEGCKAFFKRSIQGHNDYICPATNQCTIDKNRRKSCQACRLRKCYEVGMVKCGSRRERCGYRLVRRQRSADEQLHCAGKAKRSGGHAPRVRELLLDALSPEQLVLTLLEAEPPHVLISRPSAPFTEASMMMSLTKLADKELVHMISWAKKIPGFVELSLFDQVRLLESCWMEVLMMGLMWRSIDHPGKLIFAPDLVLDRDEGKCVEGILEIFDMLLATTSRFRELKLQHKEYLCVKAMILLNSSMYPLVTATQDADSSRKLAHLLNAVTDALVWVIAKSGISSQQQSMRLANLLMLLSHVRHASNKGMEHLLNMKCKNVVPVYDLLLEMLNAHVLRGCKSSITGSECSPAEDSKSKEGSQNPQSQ

Experiment [3] has the same target. Briefly: qHTS assay to identify small molecule antagonists of the estrogen receptor beta (ER-beta) signaling pathway (AID 1259378; active means well fitted inhibition curve with a large enough effect in the signal ratio in the repeat runs, not every such curve was filed as active; the % refers to the signal ratio; further: potency means the concentration at half of the fitted maximal effect). An outline of the steps: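 ER-beta-UAS-bla HEK293T cells in 2% charcoal-stripped FBS medium treated with compound plus 1nM final 17-beta-estradiol for 16 hr at 37C. Beta-lactamase reporter read by FRET substrate fluorescence after 2 hours at room temperature.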

The nature of experiment [4]: qHTS assay to identify small molecule agonists of the androgen receptor (AR) signaling pathway in the presence of an antagonist - cell viability counter screen (AID 1259379). Further: nearly all actives have a fitted effect of over 25% in size. Further: potency means the concentration at half of the fitted maximal effect. The procedure, abridged:
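MDA-kb2 viability measured by CellTiter-Fluor fluorescence in the same wells as the luciferase signal; nilutamide 3.0uM final; 15-point compound titration; 16 hr at 37C.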

The nature of experiment [5]: qHTS assay to identify small molecule agonists of the estrogen receptor beta (ER-beta) signaling pathway - cell viability counter screen (AID 1259380). Further: nearly all actives have a fitted effect of over 30% in size. Further: potency means the concentration at half of the fitted maximal effect. An outline of the steps:
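Measured: luminescence from CellTiter-Glo after 30 min at room temperature, added to wells already read for the LiveBLAzer FRET reporter (2 hr substrate); ER-beta-UAS-bla HEK293T cells had 16 hr compound treatment at 37C, 5% CO2.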

The nature of experiment [6]: qHTS assay to identify small molecule antagonists of the estrogen receptor beta (ER-beta) signaling pathway - cell viability counter screen (AID 1259382). Further: nearly all actives have a fitted effect of over 55% in size. Further: potency means the concentration at half of the fitted maximal effect. An outline of the steps:
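Readout: luminescence, CellTiter-Glo, same wells as bla assay. System: ER-beta-UAS-bla GripTite HEK293T, 2% charcoal-stripped FBS. Exposure: compounds plus 1nM 17-beta-estradiol, 16 hr, 37C.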

The target of experiment [7] is Estrogen receptor (Homo sapiens) (UniProt P03372). Nature of the experiment: qHTS assay to identify small molecule agonists of the estrogen receptor alpha (ER-alpha) signaling pathway in the presence of an antagonist (AID 1259383; calls by dose curve; further: nearly all actives have a fitted effect of over 15% in size; further: potency means the concentration at half of the fitted maximal effect; on activation: top concentration of the series differs between compounds). An outline of the steps: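 Quantitative HTS confirmation: compounds titrated at 15 concentrations onto estrogen-deprived VM7Luc4E2 cells carrying a four-ERE luciferase construct, with ICI-182,780 present at 10.0nM final. Signal is luminescence after 22hr exposure.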
Sequence of Estrogen receptor (Homo sapiens) (P03372 whole entry, looked up): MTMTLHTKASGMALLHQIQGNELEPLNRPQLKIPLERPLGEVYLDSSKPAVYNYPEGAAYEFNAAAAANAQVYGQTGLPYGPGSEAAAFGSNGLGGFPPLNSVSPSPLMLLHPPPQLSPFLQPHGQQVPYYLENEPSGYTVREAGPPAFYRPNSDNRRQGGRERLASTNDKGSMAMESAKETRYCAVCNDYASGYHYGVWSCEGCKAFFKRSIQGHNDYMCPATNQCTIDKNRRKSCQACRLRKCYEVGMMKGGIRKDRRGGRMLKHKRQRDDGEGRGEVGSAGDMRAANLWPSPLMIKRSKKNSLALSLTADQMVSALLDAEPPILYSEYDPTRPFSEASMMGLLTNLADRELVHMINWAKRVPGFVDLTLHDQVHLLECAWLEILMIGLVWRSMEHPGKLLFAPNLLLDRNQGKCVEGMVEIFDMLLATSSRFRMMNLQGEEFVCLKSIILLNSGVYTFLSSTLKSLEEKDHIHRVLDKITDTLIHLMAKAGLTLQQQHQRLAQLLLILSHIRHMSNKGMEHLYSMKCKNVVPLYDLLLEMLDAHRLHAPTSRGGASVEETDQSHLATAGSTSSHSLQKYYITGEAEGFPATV

Experiment [8] can be described thus: qHTS assay to identify small molecule agonists of the estrogen receptor alpha (ER-alpha) signaling pathway in the presence of an antagonist - cell viability counter screen (AID 1259386).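 Further: series mostly up to about 92 µM; cells exposed to compounds for 22 h at 37 °C before the viability read; nearly all actives have a fitted effect of over 30% in size.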 An outline of the steps:
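The test measures whether compounds kill ER-alpha reporter cells (VM7Luc4E2) under antagonist co-treatment (ICI-182,780, 10.0nM). Fluorescence from CellTiter-Fluor is read after a 22hr exposure.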

Experiment [9] addresses Progesterone receptor (Homo sapiens) (UniProt P06401). Briefly: qHTS assay to identify small molecule agonists of the progesterone receptor (PR) signaling pathway (AID 1346784; calls by dose curve; further: nearly all actives have a fitted effect of over 30% in size). The procedure, abridged:
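Seed PR-UAS-bla HEK 293T cells (2% charcoal-stripped FBS), incubate 6 hr at 37C; add compounds in DMSO, 16 hr at 37C; add LiveBLAzer B/G substrate, 2 hr RT; read fluorescence intensity.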

Experiment [10] shares this target. Briefly: qHTS assay to identify small molecule antagonists of the progesterone receptor (PR) signaling pathway (AID 1346795; active means well fitted inhibition curve with a large enough effect in the signal ratio in the repeat runs, not every such curve was filed as active; the % refers to the signal ratio; further: potency means the concentration at half of the fitted maximal effect). The procedure, abridged:
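Screening used a GripTite HEK293T line with PR-responsive UAS-beta-lactamase. Cells were challenged with compound in the presence of 1 nM R5020 final for 16 hr at 37C; B/G FRET substrate, 2 hr room temperature, fluorescence.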

Experiment [11] is described as follows: qHTS assay to identify small molecule antagonists of the progesterone receptor (PR) signaling pathway - cell viability counter screen (AID 1346798). Further: series mostly up to about 92 µM; nearly all actives have a fitted effect of over 50% in size. The procedure, abridged: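 Measures cytotoxicity in parallel with the PR antagonist reporter read: HEK293T PR-UAS-bla cells get compound and R5020 for 16 hr, and remaining viable cells are quantified by CellTiter-Glo luminescence.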

Experiment [12] is described as follows: qHTS assay to identify small molecule antagonists of the TGF-beta/Smad signaling pathway - cell viability counter screen (AID 1346824). Further: nearly all actives have a fitted effect of over 50% in size. An outline of the steps: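 SBE-bla HEK 293T cells, incubated overnight, then compound plus 0.25 ng/mL TGF-beta1 (stock added) for 5 hr at 37 C. Viability was read in the same wells by CellTiter-Glo luminescence after 30 min at room temperature.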

Experiment [13] in a line: qHTS assay to identify small molecule agonists of the TGF-beta/Smad signaling pathway - cell viability counter screen (AID 1346829). Further: top concentration of the series differs between compounds; nearly all actives have a fitted effect of over 45% in size. The procedure, abridged:
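Luminescence from CellTiter-Glo, read after a 30 min room-temperature incubation, gives cell viability of SBE-bla HEK 293T cells treated 5 hr with compounds at 37 C.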

For experiment [14], the target named is Thyrotropin-releasing hormone receptor (Homo sapiens) (UniProt P34981). Nature of the experiment: qHTS assay to identify small molecule antagonists of the thyrotropin-releasing hormone receptor (TRHR) signaling pathway (AID 1346877; active means well fitted inhibition curve with a large enough effect in the repeat runs, not every such curve was filed as active; further: series mostly up to about 51 µM). The procedure, abridged: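 Overnight-plated (18 h, 37 °C) HEK293 cells expressing TRHR were dye-loaded 2 h, treated with compound, then stimulated with TRH at 1 nM final. Fluorescence intensity was captured every second for 3 min.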
Sequence of Thyrotropin-releasing hormone receptor (Homo sapiens) (P34981 whole entry, looked up): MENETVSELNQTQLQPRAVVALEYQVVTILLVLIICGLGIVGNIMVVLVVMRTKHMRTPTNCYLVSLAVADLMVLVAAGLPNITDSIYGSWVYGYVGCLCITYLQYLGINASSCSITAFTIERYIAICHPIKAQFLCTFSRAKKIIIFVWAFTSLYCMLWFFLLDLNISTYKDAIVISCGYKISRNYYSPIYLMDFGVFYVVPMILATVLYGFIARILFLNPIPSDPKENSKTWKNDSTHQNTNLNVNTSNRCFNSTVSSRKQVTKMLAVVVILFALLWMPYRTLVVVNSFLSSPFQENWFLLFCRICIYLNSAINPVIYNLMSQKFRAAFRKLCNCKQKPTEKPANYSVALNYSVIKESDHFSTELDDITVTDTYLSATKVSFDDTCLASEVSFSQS

Experiment [15] can be described thus: qHTS assay to identify small molecule agonists or antagonists of the thyroid stimulating hormone receptor (TSHR) signaling pathway - wild type cell line counter screen (AID 1259384; calls by dose curve). An outline of the steps:
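Wild-type Hek293 cells, 800/well, 18 h at 37C, then compound with Ro20-1724 for 30 min RT. cAMP by HTRF (cAMP-d2/anti-cAMP cryptate), 1 h RT, fluorescence read. 15 concentrations, triplicates.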

Experiment [16] is described as follows: qHTS assay to identify small molecule agonists of the progesterone receptor (PR) signaling pathway - cell viability counter screen (AID 1346799; calls by dose curve; further: nearly all actives have a fitted effect of over 45% in size). An outline of the steps:
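Using the same plates as the PR reporter screen, HEK293T PR-UAS-bla cells received compounds for 16 hr at 37C and were then lysed with CellTiter-Glo; luminescence was read 30 min later at room temperature.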

Experiment [17] concerns the target Thyrotropin-releasing hormone receptor (Homo sapiens) (UniProt P34981). Nature of the experiment: qHTS assay to identify small molecule agonists of the thyrotropin-releasing hormone receptor (TRHR) signaling pathway (AID 1346891; calls by dose curve;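 further: HEK293 cells expressing TRHR with calcium dye readout; series mostly up to about 58 µM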). The procedure, abridged: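 Overnight-plated (18 h, 37 °C, 5% CO2) TRHR-Hek293 cells; 2 h calcium dye at 37 °C; compound in DMSO; 3-min kinetic fluorescence read.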

Experiment [18] is described as follows: qHTS assay to identify small molecule agonists of the TGF-beta/Smad signaling pathway (AID 1346859; active means well fitted activation curve with a large enough effect in the signal ratio in the repeat runs, not every such curve was filed as active; the % refers to the signal ratio; further: series mostly up to about 77 µM). An outline of the steps:
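Beta-lactamase reporter activity downstream of Smad binding elements was measured in stably transfected HEK 293T cells; compounds were incubated for 5 hr, substrate for 2 hr at room temperature.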

The target of experiment [19] is Thyrotropin receptor (Homo sapiens) (UniProt P16473). Nature of the experiment: qHTS assay to identify small molecule antagonists of the thyroid stimulating hormone receptor (TSHR) signaling pathway (AID 1259385; calls by dose curve; further: nearly all actives have a fitted effect of over 20% in size). The procedure, abridged:
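TSHR-HEK293 cells (800/well) plated 18 h, then compounds with Ro20-1724 and TSH at 1.5 ng/mL final, 30 min at room temperature. cAMP quantified by HTRF (cAMP-d2/anti-cAMP-cryptate, 1 h); 15 concentrations in triplicate.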

Several values for one entry are separate records, joined by “and”; a condition that tells them apart may be missing. Identical values can stand only once. Results filed as inconclusive are left out. Some compounds were tested as several samples or in several runs, with calls that do not always agree. Activity calls are given as the source filed them. Unless noted, the call rests on the fitted dose curve; in most records, active means well fitted curve in the direction sought with a large enough effect in the repeat runs; inconclusive means weak or mixed curves; inactive means no such curve, though single readings can be large; an effect the other way counts as inactive or inconclusive.

Sequence of Thyrotropin receptor (Homo sapiens) (P16473 whole entry, looked up): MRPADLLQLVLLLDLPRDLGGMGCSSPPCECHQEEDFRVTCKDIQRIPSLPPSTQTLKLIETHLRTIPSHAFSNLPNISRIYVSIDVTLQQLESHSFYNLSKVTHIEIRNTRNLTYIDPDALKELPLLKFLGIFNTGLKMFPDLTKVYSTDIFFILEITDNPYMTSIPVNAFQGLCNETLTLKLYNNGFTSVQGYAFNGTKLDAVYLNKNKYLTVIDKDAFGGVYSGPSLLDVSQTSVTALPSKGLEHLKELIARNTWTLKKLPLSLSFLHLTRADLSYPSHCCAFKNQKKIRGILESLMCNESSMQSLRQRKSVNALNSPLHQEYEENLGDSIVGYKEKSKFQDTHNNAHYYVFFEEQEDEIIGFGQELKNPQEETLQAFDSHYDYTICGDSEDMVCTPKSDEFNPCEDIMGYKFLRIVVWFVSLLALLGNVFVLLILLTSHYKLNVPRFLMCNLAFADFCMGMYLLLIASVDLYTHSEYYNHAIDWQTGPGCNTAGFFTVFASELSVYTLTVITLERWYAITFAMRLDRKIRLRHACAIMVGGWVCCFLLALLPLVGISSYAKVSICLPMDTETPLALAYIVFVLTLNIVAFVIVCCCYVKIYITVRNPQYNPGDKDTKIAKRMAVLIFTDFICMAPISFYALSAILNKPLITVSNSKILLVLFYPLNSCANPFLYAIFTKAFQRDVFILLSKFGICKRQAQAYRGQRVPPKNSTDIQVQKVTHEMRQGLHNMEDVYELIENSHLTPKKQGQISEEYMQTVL
Sequence of Progesterone receptor (Homo sapiens) (P06401 whole entry, looked up): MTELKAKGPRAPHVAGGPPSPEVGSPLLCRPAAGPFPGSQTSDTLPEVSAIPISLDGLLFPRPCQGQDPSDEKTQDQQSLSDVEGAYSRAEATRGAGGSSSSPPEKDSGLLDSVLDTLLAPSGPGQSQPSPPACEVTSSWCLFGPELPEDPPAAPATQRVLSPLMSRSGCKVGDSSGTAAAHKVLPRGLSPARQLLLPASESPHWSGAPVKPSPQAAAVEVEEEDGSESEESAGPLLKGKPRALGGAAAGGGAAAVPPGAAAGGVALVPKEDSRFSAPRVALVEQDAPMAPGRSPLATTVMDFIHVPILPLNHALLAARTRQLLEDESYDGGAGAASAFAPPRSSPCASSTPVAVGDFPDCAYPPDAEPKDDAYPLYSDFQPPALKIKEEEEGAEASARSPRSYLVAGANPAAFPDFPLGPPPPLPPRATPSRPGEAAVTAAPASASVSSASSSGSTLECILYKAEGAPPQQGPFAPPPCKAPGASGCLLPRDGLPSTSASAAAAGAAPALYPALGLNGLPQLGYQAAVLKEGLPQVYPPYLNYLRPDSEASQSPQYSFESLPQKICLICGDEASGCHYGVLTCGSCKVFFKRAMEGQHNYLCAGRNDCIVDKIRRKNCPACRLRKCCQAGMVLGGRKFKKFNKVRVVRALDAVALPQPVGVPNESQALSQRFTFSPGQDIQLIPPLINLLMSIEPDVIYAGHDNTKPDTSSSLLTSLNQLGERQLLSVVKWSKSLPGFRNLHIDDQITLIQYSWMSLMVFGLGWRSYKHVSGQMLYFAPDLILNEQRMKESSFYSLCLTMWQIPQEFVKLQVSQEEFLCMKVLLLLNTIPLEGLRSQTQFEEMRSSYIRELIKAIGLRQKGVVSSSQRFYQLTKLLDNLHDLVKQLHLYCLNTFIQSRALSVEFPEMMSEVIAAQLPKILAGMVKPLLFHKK

As for `OC(c1ccc(Cl)cc1)(c1cncnc1)c1ccccc1Cl` (stereo unspecified), the Potency entry in experiment [1], in experiment [2], in [7], in [8], in experiment [9] and in [11] was “inactive” each time. The Potency entry in [12], in experiment [13] and in [14] was “inactive” in each case. Moreover, the Potency in [3] was 24.3 µM (active); in experiment [4], 24.8 µM (active) and inactive; in experiment [5], 49.4 µM (active); in [6], 62.2 µM (active) and inactive; in experiment [10], 13.7 µM (active).

For the compound `CCCCSP(=O)(SCCCC)SCCCC`, the Potency result in experiment [1], in experiment [2], in experiment [3], in [4], in experiment [5] and in experiment [6] was “inactive” each time. For the same compound, the Potency entry in experiment [15], in experiment [8], in experiment [9], in experiment [11], in experiment [16] and in experiment [12] was “inactive” throughout. For the same compound, the Potency result in [13] and in [14] was “inactive” in each case. Further, the Potency in [10] is 23.8 µM (active) and 24.3 µM (active). For the same compound, the result in [17] was inactive.

In the case of `CCC/C=N/O`, the Potency result in experiment [1], in experiment [2], in experiment [3], in experiment [4], in experiment [5] and in experiment [6] was “inactive” throughout. The Potency entry in [7], in experiment [8], in [9], in experiment [10], in experiment [11] and in experiment [16] was “inactive” throughout. The Potency result in [12], in [13], in experiment [18] and in experiment [14] was “inactive” throughout.

For `Cc1cc(Cl)ccc1N=CN(C)C`, the Potency result in experiment [1], in experiment [2], in experiment [3], in [4], in [5] and in experiment [6] was “inactive” each time. The Potency entry in experiment [15], in experiment [19], in [8], in [9], in [10] and in experiment [11] was “inactive” each time. The Potency result in experiment [16], in [13] and in [14] was “inactive” in each case. Moreover, the result in experiment [17] was inactive.

Turning to `N#CC(c1ccccc1)c1ccccc1`, the Potency entry in [1], in [2], in [3], in experiment [4], in experiment [5] and in experiment [6] was “inactive” each time. In addition, the Potency result in experiment [15], in experiment [19], in experiment [8], in [9], in [10] and in experiment [11] was “inactive” throughout. Besides, the Potency result in experiment [16], in [12], in experiment [13], in experiment [18] and in experiment [14] was “inactive” throughout. Further, in experiment [17], the compound was classed as inactive.

Turning to `O=P(OCCCl)(OCCCl)OCCCl`, the Potency result in [1], in [2], in [3], in experiment [4], in [5] and in experiment [6] was “inactive” each time. Further, the Potency result in [8], in experiment [9], in experiment [10], in [11], in experiment [16] and in experiment [13] was “inactive” in each case. The Potency entry in [18] and in experiment [14] was “inactive” each time.

With `CC(C)(c1ccccc1)c1ccc(O)cc1`, the Potency was 27.1 µM (active) and 30.6 µM (active) in experiment [1]; 4.82 µM (active) and 7.7 µM (active) in experiment [3]; 60.6 µM (active) in experiment [5]; 68 µM (active) in [6]; 15.2 µM (active) and 15.4 µM (active) in experiment [7]; 7.63 µM (active) and 9.69 µM (active) in experiment [10]. The Potency result in experiment [4], in [15], in experiment [19], in experiment [8], in experiment [9] and in [11] was “inactive” each time. The Potency entry in experiment [16], in experiment [12], in [13] and in [14] was “inactive” in each case. Moreover, the result in experiment [17] was inactive.

The values above are taken from PubChem BioAssay (Tox21).
